GLP1R inv ag = qHTS of GLP-1 Receptor Inverse Agonists (Inhibition Mode) | Glucagon-like peptide 1 receptor (Homo sapiens), P43220 | HEK293 GLP-1R CRE-luciferase, luminescence, 24 h; GLP-1R form is constitutively active | Potency, µM (series often up to 38.3 µM), for inactives: at the top dose activity change, negative = inhibition, most hits filed as inhibitors | 410,000 tested, 1.6% active | AID 624417, 2012; further: on the % scale 0 is the no-effect control and ±100 the full control effect; nearly all actives have a fitted effect of over 55% in size
Target sequence (P43220 whole entry, looked up): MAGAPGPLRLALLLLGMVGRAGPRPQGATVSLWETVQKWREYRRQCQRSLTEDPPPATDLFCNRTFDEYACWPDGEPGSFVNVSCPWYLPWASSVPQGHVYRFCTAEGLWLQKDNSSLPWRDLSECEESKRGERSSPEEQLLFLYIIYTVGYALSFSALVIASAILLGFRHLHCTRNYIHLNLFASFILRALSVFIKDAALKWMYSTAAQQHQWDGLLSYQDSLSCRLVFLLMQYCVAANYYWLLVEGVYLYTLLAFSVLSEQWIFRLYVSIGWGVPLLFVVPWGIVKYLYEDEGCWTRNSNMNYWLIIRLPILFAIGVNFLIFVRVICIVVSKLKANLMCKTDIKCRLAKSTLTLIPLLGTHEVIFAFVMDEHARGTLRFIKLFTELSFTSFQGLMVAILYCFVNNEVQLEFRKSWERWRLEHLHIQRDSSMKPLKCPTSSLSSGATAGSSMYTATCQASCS
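Readout was luciferase luminescence, measured 12 min after detection reagent at room temperature. Beforehand, GLP-1R reporter HEK293 cells had sat 12 h, then received compounds for 24 hr at 37 deg C.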
BRCA1 expr up = qHTS Assay to Identify Small Molecule Activators of BRCA1 Expression. MCF7-BRCA1-FFLuc reporter, luminescence, 48 h; response scale: scaled: vehicle 0%, 10 µM genistein 100%. Potency, µM (titrated, usually from 46.1 µM), inactives show top-dose activation, usual class: activators. 380,000 tested, 1.1% active; further: nearly all actives have a fitted effect of over 80% in size
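Activators of BRCA1 expression were detected as increased firefly luciferase luminescence in engineered MCF7 cells after 48 h compound incubation. Signals were scaled to genistein 10 microM as full activation.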
a7 integrin act = qHTS for Activators of Integrin-Mediated Alleviation for Muscular Dystrophy; AID 624291, 2012; 350,000 tested, 0.064% active; alpha7betagal myoblasts, beta-gal FDG fluorescence, 48 h; Potency, µM (highest dose often 38.3 µM), without a hit: at the top dose activation, most hits filed as activators;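 further: 100% = response of the positive control SU9516; nearly all actives have a fitted effect of over 60% in size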
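alpha7betagal+/- myoblasts (passage 13, 250/well) treated 48 h at 37C with compounds at 1:260 dilution of DMSO stock. Lysed, then beta-galactosidase activity read as FDG fluorescence (ex 480/em 540) after 30 min, with pre-read for autofluorescence.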
HEK293 tox = qHTS of GLP-1 Receptor Inverse Agonists: Cytotox Screen | HEK293 cAMP-luciferase reporter cells, luminescence, 24 h | Potency, µM (highest dose often 38.3 µM), for inactives: top-dose activity change, negative = inhibition, hits mostly inhibitors | 410,000 tested, 0.13% active | AID 624418, 2012;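 further: loss of luciferase light is scored as toxicity; on the % scale 0 is the no-effect control and ±100 the full control effect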
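A 23 nL compound transfer followed 12 hours of cell culture at 37 deg C; exposure then lasted 24 hr. Luciferase assay detection reagent was dispensed and plates read for luminescence after a 12 min room-temperature wait.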
GLP1R ag = qHTS of GLP-1 Receptor Agonists; HEK293 GLP-1R CRE-luciferase, luminescence, 4-6 h; cells express a hypersensitive GLP-1R form; Glucagon-like peptide 1 receptor (Homo sapiens), P43220; AID 624172, 2012; Potency, µM (titrated, usually from 45.6 µM), for inactives: top-dose activation, most hits filed as activators; 380,000 tested, 0.007% active; further: % of control where 0% means no effect
Active calls of the source: *; ? = inconclusive; . = not tested or not shown; [ ] = remark or other dose. A selection: hits, their analogues and other compounds. The true share with any hit is near 2.7%. The call rests on the fitted dose curve; in most records, active means well fitted curve in the direction sought with a large enough effect; inconclusive means small, poorly fitted or top-dose-only effect, or another doubt; inactive means no such curve, though single readings can be large; an effect the other way counts as inactive or inconclusive. Potency means the concentration at half of the fitted maximal effect.

SMILES	GLP1R inv ag	BRCA1 expr up	a7 integrin act	HEK293 tox	GLP1R ag
CCC(=O)N1CCc2cc(Br)cc(S(=O)(=O)CCC(=O)Nc3ccc(Cl)cc3)c21	2.9%	.	.	0.2%	.
CCCN(CCC)CCCNC(=O)Cn1ncc2c3ccccc3n(Cc3ccccc3F)c2c1=O	-9.5%	.	.	-2.3%	.
CCN(/C=N/c1sc2c(c1C#N)CCCCC2)CC	?	6.31µM*	-20.3%	-17.6%	28.0%
NC(N)=Nc1ccc(/C=C2\C=Cc3ccccc32)cc1	.	-42.8%	.	.	.
O=C(Nc1cc(C(F)(F)F)ccc1Cl)C(NCc1ccccc1)c1ccccc1 (stereo not given)	3.55µM*	-23.7%	-40.3%	-5.5%	0.4%
O=C(Nc1scc(-c2ccc(Br)cc2)c1C(=O)O)c1ccccc1F	-19.2%	60.1%	13.9%	0.0%	-4.8%
C=C(Br)Cn1c(CCC)nc2ccccc21	3.55µM*	0.0%	23.2%	5.6%	4.6%
O=C(CCl)N=c1sccn1Cc1ccccc1Cl	?	-29.1%	-71.3%	?	15.3%
O=C(Nc1ccccn1)C1(c2ccccc2)CCCC1	?	-1.9%	19.0%	-15.0%	-11.8%
C=CCOc1ccccc1/C=N/NC(=O)c1ccc(Cl)cc1Cl	?	-47.1%	8.4%	-19.6%	7.6%
Cc1cc(C)n(-c2nc3ccccc3c(=O)n2OCC#N)n1	3.16µM*	-63.5%	-70.2%	?	19.9%
CCCC(=O)Nc1nnc(-c2ccc3c(c2)OCCO3)o1	-16.9%	6.31µM*	-28.4%	5.2%	-0.1%
COc1cc2c(cc1N)-c1ccc(N)cc1C2=O	94.1%	10µM*	6.9%	-16.8%	17.0%
Cc1cccc(-c2noc(C3CCCCC3)n2)c1	0.0%	4.47µM*	9.6%	10.8%	0.0%
Cc1ccc([N+](=O)[O-])cc1S(=O)(=O)N1CCn2cccc2C1c1ccccc1 (stereo not given)	-12.9%	.	.	5.5%	.
Cc1ccc(C)c(OCCC(=O)Nc2cc(S(=O)(=O)N3CCCCC3)ccc2C)c1	11.2µM*	-45.3%	-32.9%	2.9%	14.1%
CC(Oc1ccccc1F)C(=O)NCC1(N2CCOCC2)CCCCC1 (stereo not given)	?	.	.	-6.1%	.
Cc1ccc(S(=O)(=O)NC2c3cccc4cccc(c34)C2Sc2nc(C)cc(C)n2)cc1 (stereo not given)	7.08µM*	-72.6%	0.4%	15.9%	2.4%
CCCCC(=O)NC(c1ccccc1Cl)c1c(O)ccc2ccccc12 (stereo not given)	?	-51.4%	-31.1%	-20.7%	4.5%
COc1ccc(-c2nnc(NC(=O)c3ccccc3C)o2)cc1	10µM*	-3.0%	-3.3%	?	-3.4%
O=C(NCCSc1ccccc1)c1ccccc1Cl	3.7%	2.82µM*	16.9%	11.0%	7.4%
O=C(CCn1c(=O)c2cccn2c2cccnc21)NCc1ccccc1F	0.9%	.	.	-3.4%	.
Clc1ccc(CN=C2Nc3ccccc3CS2)cc1	?	8.91µM*	-4.3%	-13.0%	13.6%
C1CCCCCC(NCCN2CCNCC2)CCCCC1	6.31µM*	-26.6%	-34.6%	11.2µM*	-2.8%
Cc1cn(C)c(CC(=O)NCc2cccc(Cl)c2)c1C(=O)O	3.4%	.	.	11.1%	.
SMILES	GLP1R inv ag	BRCA1 expr up	a7 integrin act	HEK293 tox	GLP1R ag
CCC(=O)c1ccc(OCc2ccc(C(=O)OC)cc2)c(OC)c1	9.3%	78.3%	26.2%	2.1%	10.4%
Nc1nc(COC(=O)c2ccco2)nc(Nc2ccccc2)n1	31.5%	71.1%	3.5%	-1.2%	17.3%
CC(=O)c1cccc(NS(=O)(=O)c2cccc(S(=O)(=O)c3ccc(Br)cc3)c2)c1	?	.	.	-0.5%	.
N#CC1c2ccccc2-c2ccccc2N1C(=O)c1ccccc1 (stereo not given)	7.08µM*	-59.8%	-43.5%	-23.3%	16.9%
CCOC(=O)c1c(C)nc2sc(C(=O)Nc3ccc(C(C)=O)cc3)c(N)c2c1-c1ccc(OC)cc1	8.91µM*	-93.1%	-20.3%	339.6%	3.7%
CCCC(=O)NC(c1ccc2c(c1)OCO2)c1cc(Cl)c2cccnc2c1O (stereo not given)	3.98µM*	-89.1%	-45.3%	-30.8%	-18.2%
Cc1cc2c(cc1S(=O)(=O)CCC(=O)N1CCN(c3ccccc3)CC1)OCC(=O)N2	10.0%	2.4%	.	5.0%	14.4%
CCc1ccc(NC(=O)CSc2ccnc(=O)[nH]2)cc1	18.9%	40.3%	.	3.8%	5.8%
COc1ccccc1C(=O)Nc1nnc(-c2ccc3c(c2)CCCC3)o1	?	43.2%	-3.5%	11.2µM*	-2.8%
CCN1C(=O)c2ccccc2S(=O)c2ccc(C(=O)N3CCN(c4cccc(Cl)c4)CC3)cc21 (stereo not given)	20.0%	0.0%	.	-3.7%	0.7%
CCN(CC)CCCNC(=O)c1cc(-c2ccc(Cl)c(Cl)c2)on1	5.62µM*	-37.5%	-59.9%	?	-13.9%
Cc1cccc(-c2nc(C)c(CCNC(=O)C(=O)Nc3cccc(Cl)c3C)s2)c1	11.1%	17.8%	.	-8.4%	2.3%
Cc1[nH]c(-c2ccc(F)cc2)cc1C(=O)N1CCN(c2ccccc2F)CC1	?	-7.0%	19.9%	1.4%	2.6%
Nc1c(C(=O)Nc2ccc3c(c2)OCCO3)nnn1Cc1ccc(F)cc1	7.5%	8.91µM*	-21.5%	-1.4%	0.4%
CCN(CC)c1ncnc2c1cnn2-c1cc(Cl)ccc1C	-23.1%	.	.	-7.9%	.
COc1cccc(O)c1CN1CCCC(C(=O)c2cccc(C(F)(F)F)c2)C1 (stereo not given)	12.6µM*	-3.4%	-50.3%	?	20.0%
COc1ccc(Nc2nc(N)c3ccccc3n2)c(OC)c1	4.2%	3.55µM*	-4.7%	-6.8%	0.9%
Cc1ccccc1C(=O)Nc1nnc(-c2ccncc2)o1	10.4%[7.66 µM]	-5.7%	4.1%	1.6%[7.66 µM]	0.3%
Cc1ccc(CCNc2ncnc3onc(C)c23)cc1	-24.0%	.	.	-1.4%	.
Cc1oc2ncn(CC(C)C)c(=O)c2c1C(=O)N1CCN(c2cccc(C(F)(F)F)c2)CC1	-28.4%	23.5%	.	-8.1%	.
CCOC(=O)C1CCC(CN(Cc2ccc(OC)cc2)S(=O)(=O)c2ccc(F)c(C(=O)Nc3cc(Cl)ccc3OC)c2)CC1 (stereo not given)	?	.	.	20.6%	.
C[C@H]1C(=O)N(C)CCN1C(=O)c1ccc(OC2CCN(CCc3ccccc3)CC2)cc1	3.0%	2.8%	-7.3%	0.7%	-4.6%
CCCCC[C@@H](C)N1C[C@@H](COCc2ccccc2)Oc2cc(N3CC[C@@H](O)C3)ccc2S1(=O)=O	14.1µM*	-36.4%	.	-20.5%	1.1%
Cc1ccc(NC(=O)C(=O)NCC(c2cccnc2)N2CCN(Cc3ccccc3)CC2)cc1C (stereo not given)	7.7%	.	.	2.7%	.
Cc1ccc2c(c1)C(=O)C(=O)N2Cc1ccc(OCCC(C)C)cc1	8.6%	.	.	-0.1%	.
COc1ccc(-c2cc(C(=O)Nc3cc(C)ccc3O)no2)cc1	15.8%	?	15.6%	-16.0%	16.3%
CCNc1nc(CN2CCOCC2)nc2sc3c(c12)CCC3	-7.3%	-15.3%	-13.8%	22.3%	6.5%
O=C(NCCc1ccccc1)c1ccc(Cl)c([N+](=O)[O-])c1	9.0%	3.98µM*	-21.2%[7.66 µM]	4.2%	4.7%
O=C1c2ccccc2-c2onc3ccc(NCCCn4ccnc4)c1c23	-13.5%	-52.8%	-49.0%	12.6µM*	18.9%
